# Compound activity from PubChem.
# Sampled rows, rich in hits. Any-hit rate of the full collection: about 3.5%.
# FBW7 activator: FBW7 E3 ligase activators, primary screen, biochemical, AlphaScreen, human. F-box/WD repeat-containing protein 7 (Homo sapiens), Q969H0. AlphaScreen FBW7–phospho-cyclin E peptide binding, activator screen. normalized activity (activation), % at 26.1 µM. 650,000 tested, 0.13% active; in the data active = normalized activity above about 1.9%;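 note: purified mutant Fbw7 with reduced substrate affinity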
# TEAD-YAP inh: TEAD-YAP interaction inhibition, primary screen, TEAD-YAP interaction inhibitor project, luminescence, HEK-TIYL cells; inhibition, % at 9.12 µM; AID 1259422, 2018; TEAD-Gal4/YAP UAS-luciferase luminescence; 640,000 tested, 1.4% active; in the data active = inhibition above about 32%
# GPR151 ag: activators of human GPR151, primary screen, cell-based, PathHunter beta-arrestin, luminescence; G-protein coupled receptor 151 (Homo sapiens), Q8TDV0; PathHunter beta-arrestin GPR151 cells; activation, % at 11.2 µM; 650,000 tested, 1% active; in the data active = activation above about 4.9%
# Target sequence (Q8TDV0 whole entry, looked up): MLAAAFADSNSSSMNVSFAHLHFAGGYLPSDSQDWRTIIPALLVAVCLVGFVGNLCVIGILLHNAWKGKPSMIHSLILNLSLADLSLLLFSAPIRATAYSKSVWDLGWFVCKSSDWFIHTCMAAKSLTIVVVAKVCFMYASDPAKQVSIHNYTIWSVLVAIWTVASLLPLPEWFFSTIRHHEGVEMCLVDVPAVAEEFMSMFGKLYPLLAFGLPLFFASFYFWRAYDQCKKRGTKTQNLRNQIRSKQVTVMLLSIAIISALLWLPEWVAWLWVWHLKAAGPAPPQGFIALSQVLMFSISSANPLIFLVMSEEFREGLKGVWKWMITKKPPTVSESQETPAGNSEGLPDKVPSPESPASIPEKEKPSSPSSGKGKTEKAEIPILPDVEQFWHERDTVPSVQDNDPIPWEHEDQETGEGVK
# MITF inh: MITF inhibitors, primary screen, biochemical, AlphaScreen, human; Microphthalmia-associated transcription factor (Homo sapiens), O75030; AlphaScreen MITF homodimerization, bead proximity signal; inhibition, % at 2.6 µM; 650,000 tested, 0.91% active; AID 1259374, 2018; in the data active = inhibition above about 50%
# A number is an active result; . = inactive.
SMILES,FBW7 activator,TEAD-YAP inh,GPR151 ag,MITF inh
Cc1ccc(S(=O)(=O)Nc2ccccc2C=NC(C)(C)C)cc1,.,.,.,.
O=C(O)c1ccc2c(c1)C1C=CCC1C(c1ccc(F)cc1)N2 (configuration not stated),.,.,.,.
CSc1cccc(C(=O)Nc2nc3c(s2)CCCC3)c1,.,.,.,.
CCOc1ccccc1N1CCN(C(=O)c2cc(-c3ccccc3)nc3ccccc23)CC1,.,45.4,.,.
O=c1[nH]c(N/N=C/c2ccccc2O)nnc1Cc1ccccc1,.,59.6,.,101.1
COc1ccc(CCCC(=O)Nc2ccc(C)cc2)cc1C,.,.,.,.
N#CC1=C(SCC(=O)Nc2ccccc2)NC(=O)CC1c1ccc(O)cc1 (configuration not stated),.,.,.,.
CCCNC1=C(N2CCCCC2)C(=O)c2ccccc2C1=O,.,93.2,.,.
O=c1[nH]c(N2CCOCC2)nc2c1CCN(Cc1ccccc1F)C2,.,.,.,.
Cc1cccc(/C=C2\SC(=S)N(CCCC(=O)O)C2=O)c1,.,74.6,.,.
CC1(C)Cc2c(c(N3CCOCC3)nc3snc(N)c23)CO1,.,36,.,.
O=C(NCc1ccccc1)/C(=C/c1cn(-c2ccccc2)nc1-c1ccc(F)cc1)NC(=O)c1ccc(Br)cc1,.,.,.,.
CC(=O)Nc1ccc(Nc2nc(-c3c(C)nn(C)c3C)nc3c2ncn3-c2ccsc2)cc1,.,43.9,.,.
COc1ccccc1-c1cnn2c(N3CCC[C@H]3CO)ccnc12,.,.,.,.
Cc1ccc(NC(=O)c2cc(S(=O)(=O)NCCC3=CCCCC3)ccc2F)cc1F,.,34,.,.
CCCCNCCOCCOc1c(C)cccc1Cl,.,.,.,.
CCc1c(C)sc2ncn(C3CCN(C(=O)C4CCCC(OC)C4)CC3)c(=O)c12 (configuration not stated),.,41.8,.,.
COc1ccc(-c2nc(NCCc3ccc(O)cc3)c3ncn(C(C)C)c3n2)cn1,.,65,.,.
CC(c1ccc([N+](=O)[O-])cc1)c1nc(-c2ccncc2)no1 (configuration not stated),.,.,.,.
Cn1c(-c2ccccc2)cn2cc(-c3cccc([N+](=O)[O-])c3)nc12,.,99,.,.
O=C1C(=O)N(CCO)C(c2ccc(Cl)cc2)/C1=C(/O)c1ccc([N+](=O)[O-])cc1 (configuration not stated),.,.,.,.
CCC(CO)Nc1ccc2ncc(-c3cccc(NS(C)(=O)=O)c3)n2n1 (configuration not stated),.,37,.,.
CC1CCCCN1c1ncccc1C(=O)N1CCCC1 (configuration not stated),.,.,.,.
O=[N+]([O-])c1cccc(-c2csc(Nc3ccc4c(c3)OCO4)n2)c1,.,.,.,.
COc1ccc(OC)c(NC(=O)Nc2nnc(N(C)Cc3ccccc3)s2)c1,.,.,.,.
SMILES,FBW7 activator,TEAD-YAP inh,GPR151 ag,MITF inh
CN1/C(=C/C=C/c2cc(-c3ccc(Cl)cc3)cc(-c3ccc(Cl)cc3)[n+]2C)C(C)(C)c2ccccc21,.,94,.,59
COc1ccccc1C(=O)Oc1ccc(Cl)cc1NC1=NS(=O)(=O)c2ccccc21,.,.,.,.
CNC(=O)c1ccccc1Nc1cc(Nc2cccnc2)ncc1C(F)(F)F,.,.,.,.
C=CCN1C(=O)C2(NC(=O)c3ccccc3N2)c2ccccc21 (configuration not stated),.,65.6,.,.
O=C1NC(=Nc2ccc(O)cc2)S/C1=C/C=C/c1ccco1,.,37.9,.,.
COC(=O)c1c(N)sc(C(=O)Nc2cc(C)ccc2C)c1C,.,79,.,.
O=[N+]([O-])c1cc(O)c2ncccc2c1,.,.,.,103
Cc1nc(C(C)NC2CCN(c3cccc(NC(=O)c4ccncc4)c3)CC2)cs1 (configuration not stated),.,.,.,.
COC(=O)Nc1c(Cl)nsc1S(=O)(=O)Cc1ccccc1,.,.,.,.
c1ccc(-n2cnc3c(Nc4ccc(N5CCOCC5)cc4)nc(Nc4ccccn4)nc32)cc1,.,58,.,.
Cc1ccc(-c2c(NC(C)c3ccccc3)c(=O)c2=O)cc1 (configuration not stated),.,44.9,.,.
CC(=O)NC(c1ccc(N(C)C)cc1)c1ccc2cccnc2c1O (configuration not stated),.,82,.,59
O=C(NCc1ccccc1)c1cccc(-c2cccs2)c1,.,.,.,.
O=C1CCC(CCC(=O)N2CCCC(OCc3ccccc3)C2)(Cc2cccs2)N1 (configuration not stated),.,.,.,.
CN(CC(=O)Nc1ccccc1Br)S(=O)(=O)c1cccs1,5.8,.,.,.
COCCn1c(=O)n(Cc2cccc(OC)c2)c2cccnc21,.,.,.,.
COc1cc(/C=C2/C=C(c3ccc(C)cc3)OC2=O)ccc1O,.,65,.,.
COc1cc(NC(=O)CCc2c(C)nc3cc(-c4ccccc4)nn3c2C)cc(OC)c1,.,.,.,.
CCOC(=O)C1=C(CN2CCCc3ccccc32)NC(=O)NC1c1ccc(C)cc1 (configuration not stated),.,61,.,.
COc1ccc(COC(=O)C2=C(C)NC(=O)NC2c2ccc(OC)c(OCc3ccccc3)c2)cc1 (configuration not stated),.,.,.,.
CN(C)c1ccc(Nc2nc(-c3ccccc3)cs2)cc1,.,43.1,.,.
Cc1ccccc1N=Cc1sc2ccccc2c1O,.,52.7,.,.
O=C(NCc1ccco1)C1CCC(Cn2c(SCc3ccc([N+](=O)[O-])cc3)nc3ccccc3c2=O)CC1 (configuration not stated),.,.,.,.
CC1=NN(c2cccc(C(=O)O)c2)C(=O)/C1=C/c1ccc(C)o1,.,.,.,.
O=C1NC(=Nc2ccccc2)S/C1=C/c1ccc(O)c(O)c1,.,47.1,.,.
SMILES,FBW7 activator,TEAD-YAP inh,GPR151 ag,MITF inh
Brc1ccccc1-c1nnc2sc(C3COc4ccccc4O3)nn12 (configuration not stated),.,.,.,.
O=C(Nc1ccccc1C(=O)N1CCCC1)c1ncoc1-c1ccccc1C(F)(F)F,.,63,.,.
Cn1c(-c2ccc3c(c2)OCO3)cn2cc(-c3cccc([N+](=O)[O-])c3)nc12,.,98,.,.
COc1ccc2nc(NC(=O)c3ccoc3C)sc2c1,.,59,.,.
COc1ccc(/C=C/C2=NN(c3ccccc3)C(c3ccc(OC)cc3OC)C2)c(OC)c1 (configuration not stated),2.7,.,.,.
Clc1ccc(CSc2nn3cnnc3s2)cc1,.,53,.,.
